An excerpt weighted towards active compounds, which were near 3.3% of everything screened.
14-3-3 Bad inh – disrupts binding of bovine 14-3-3 zeta to phospho-Bad peptide. actives 0.71% (n = 220,000). inhibition, % at 21.7 µM. AID 781. P63103. TR-FRET 14-3-3zeta/Dy647-pBad peptide displacement, 1 h;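 active = inhibition above about 70%, limit read from the data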
Target sequence (P63103 whole entry, looked up): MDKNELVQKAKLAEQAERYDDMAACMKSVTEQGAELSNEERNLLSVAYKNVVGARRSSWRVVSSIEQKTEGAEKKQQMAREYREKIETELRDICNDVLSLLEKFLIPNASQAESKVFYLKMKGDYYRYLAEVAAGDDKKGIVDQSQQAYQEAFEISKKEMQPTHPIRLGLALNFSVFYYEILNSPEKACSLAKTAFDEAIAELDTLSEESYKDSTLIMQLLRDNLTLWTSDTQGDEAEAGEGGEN
p47phox inh – p47phox (human) inhibition; actives 0.53% (n = 220,000); P14598; AID 1274; p47phox/p22phox peptide binding, fluorescence polarization, 2 h; inhibition, % at 24.7 µM
eIF4E-4G inh – blocks eIF4E binding to eIF4G | AID 782 | inhibition, % at 21.7 µM | actives 0.37% (n = 220,000) | TR-FRET eIF4E-eIF4GI(517-606) binding, 2 h | P63073+Q04637
Mcl-1 Bim block – disrupts Bim peptide binding to human Mcl-1; Q07820; Bead-based flow cytometry, Bim peptide-Mcl-1 binding; inhibition, % at 10 µM; actives 0.1% (n = 190,000); in the data active = inhibition above about 40%
Target sequence (Q07820 whole entry, looked up): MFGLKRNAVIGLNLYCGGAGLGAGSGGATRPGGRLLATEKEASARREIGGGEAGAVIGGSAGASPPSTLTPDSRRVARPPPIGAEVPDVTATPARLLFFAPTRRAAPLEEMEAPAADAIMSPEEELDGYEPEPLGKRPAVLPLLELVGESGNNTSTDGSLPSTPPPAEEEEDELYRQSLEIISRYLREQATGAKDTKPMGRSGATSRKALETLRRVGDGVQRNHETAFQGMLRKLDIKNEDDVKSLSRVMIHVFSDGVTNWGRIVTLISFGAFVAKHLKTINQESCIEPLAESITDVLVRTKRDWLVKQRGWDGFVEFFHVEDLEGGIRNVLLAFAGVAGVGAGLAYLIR
Mcl1-Noxa inh – disrupts binding of human Mcl-1 to Noxa peptide | Q07820 | TR-FRET Mcl-1/Noxa peptide binding, 2 h | inhibition, % at 21.7 µM | actives 1.5% (n = 220,000) | AID 1022;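 active = compounds that cut the protein-peptide binding signal by more than 50% relative to plate controls in a single-dose test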;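 also: His-tagged Mcl-1 with rhodamine Noxa BH3 peptide and terbium anti-His antibody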
Mcl1 Bid PPI – disrupts binding of human Mcl-1 to Bid peptide; TR-FRET Mcl-1/Bid-Dy647 peptide binding, 1536-well; actives 0.97% (n = 220,000); inhibition, % at 21.7 µM; AID 1021; Q07820;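 active = compounds that cut the binding signal by more than half at the single screening dose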;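 also: His-tagged Mcl-1 with europium anti-His antibody binding Bid BH3 peptide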
Numbers stand for hits; n = inactive; x = not tested or not shown; [ ] = another dose, or the depositor's remark.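 The calls were made as follows, unless noted: active = inhibition above about 30% (limit read from the data); inactive = the rest.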

SMILES	14-3-3 Bad inh	p47phox inh	eIF4E-4G inh	Mcl-1 Bim block	Mcl1-Noxa inh	Mcl1 Bid PPI
Oc1ccc(/C=N/Nc2nc(-c3cccnc3)nc3ccccc23)c(O)c1	83	n	n	x	84	n
C=CCOc1c2ccc(C(=O)NCc3ccccc3OC)cc2nn1C	n	n	n	n	n	63.6
COc1cc(/C=C2/C(=O)NN(c3ccc(Cl)cc3)C2=O)ccc1OC(=O)c1ccco1	n	n	n	n	62	n
O=C(Cn1nc(C(F)(F)F)c2c1CCCC2)NCc1ccco1	n	n	n	n	n	98
CC(=O)NC(Cc1c[nH]c2ccccc12)C(=O)OCC(=O)N1CCCCCC1 (centres undefined)	n	n	n	n	n	n
O=C(CN1C2=NCCCN2c2ccccc21)c1ccc(Cl)cc1Cl	n	n	n	n	n	n
CC(C)CC(=O)NC(=S)N(Cc1ccccc1)Cc1ccccc1	n	n	n	n	56.4	n
COc1ccc2c(Cl)c(C(=O)N/N=C/c3ccc4c(c3)OCO4)sc2c1	72.5[fluorescence artefact?]	n	n	n	n	n
CCCN1C=CC(=C/C=C(\C#N)C(=O)OCC)C=C1	n	n	n	n	n	n
CCNc1nc(NCC)n2c(SCC(=O)c3ccccc3Cl)nnc2n1	n	n	n	n	n	n
Cc1ccccc1NCC(=O)N/N=C/C(Br)=C/c1ccccc1	n	n	n	n	n	90
O=S(=O)(c1cccs1)N1CCN(S(=O)(=O)c2cccs2)CC1	n	n	n	n	n	n
O=C1Nc2ccc(Cl)cc2[C@@](C#CC2CC2)(C(F)(F)F)O1	n	n	n	n	n	n
CCN(CC)S(=O)(=O)c1cccc(NC(=O)c2cc3ccccc3o2)c1	n	n	n	n	n	n
CCOC(=O)c1sc(N2N=C(C)C(N=Nc3cccc(C)c3)C2=O)nc1C (centres undefined)	97.4	n	n	x	n	86.5
O=S(=O)(c1cccs1)N1CCCc2cccc(O)c21	74.2	n	n	n	n	n
COC(=O)c1ccc(-n2nnnc2SCC(=O)Nc2ccccc2OC)cc1	n	n	n	n	n	n
COc1cccc(/C=C/C(=O)Nc2ccccc2N2CCOCC2)c1	n	n	n	n	n	n
COc1cc(/C=C2\SC(c3ccc(C)cc3)=NC2=O)cc(OC)c1OC	n	n	n	n	x	n
Cn1c(=O)c2c(-c3ccccc3)n(C3CCCCC3)cc2n(C)c1=O	n	57	n	n	n	n
CNCCCOc1ccc(C)cc1Br	n	n	n	n	n	61.1
O=[N+]([O-])c1ccc(Oc2ccc(Oc3ccc(C(F)(F)F)cn3)cc2)nc1	n	n	n	x	n	n
O=C(O)/C=C\C(=O)Nc1ccc(F)c(F)c1F	n	n	n	x	n	n
S=C(NNc1ccnc2cc(Cl)ccc12)Nc1ccc(Cl)cc1Cl	91.6	n	n	x	84.7	62.0
COc1ccc(/C=C2\C(=O)NC(=S)N2C(=O)c2ccc(C)cc2)cc1	79[fluorescence artefact?]	n	n	n	77	56
SMILES	14-3-3 Bad inh	p47phox inh	eIF4E-4G inh	Mcl-1 Bim block	Mcl1-Noxa inh	Mcl1 Bid PPI
C#CCOCCOCCOCCNc1nc(N2CCN(C(=O)[C@H](Cc3ccc(O)cc3)n3cc(CCO)nn3)CC2)nc(N2CCN(C(=O)[C@H](Cc3ccc(O)cc3)n3cc(CCO)nn3)CC2)n1	73	n	n	n	n	n
NNC(=O)c1ccc(OCC2CC(c3ccc(Cl)cc3)=NO2)cc1 (centres undefined)	n	n	n	x	n	n
C=CCn1c(SCC(=O)c2[nH]c(C)c(C(=O)OCC)c2C)nc2scc(-c3ccc(OC)c(OC)c3)c2c1=O	82.2	n	n	n	n	84.3
O=c1cc(CN2CCN(Cc3ccccc3)CC2)c2cc(Cl)ccc2o1	n	n	n	n	n	n
O=[N+]([O-])c1cccc(/C=C/c2nc(C=Nc3ccc4ccccc4c3)c(O)o2)c1	n	n	n	n	81.4	65.5
CCOC(=O)c1cnc(SC)nc1N	n	109	n	n	n	n
COc1ccccc1NC(=O)CSc1ccc2nnc(-c3ccncc3)n2n1	n	n	n	n	n	n
CN(C)c1ccc(/C=N/n2c(-c3cccnc3)n[nH]c2=S)cc1	n	n	n	n	56	n
CN(C)/C=N/c1c(C#N)cnn1-c1ccccc1	n	n	n	n	n	n
Cc1ccc(-n2[nH]c(=O)c(-c3ccccn3)c2C)cc1	n	n	n	n	n	n
CCN1C(=O)c2cccc3c(S(=O)(=O)Nc4ccccc4OC)ccc1c23	n	n	n	n	n	75.2
Cc1ccc(OC(=O)C(C)c2cccc(C(=O)c3ccccc3)c2)cc1 (centres undefined)	n	31	n	n	n	n
Cc1occc1C(=O)NNC(=O)NC12CC3CC(CC(C3)C1)C2	n	35.6	n	n	n	n
S=c1[nH]nc(-c2cc(-c3ccccc3)n[nH]2)n1/N=C/c1ccc(Br)s1	n	n	n	x	70	n
N/C(=N\NC(=O)c1cccs1)c1cc2cc(Cl)ccc2oc1=O	n	n	n	x	n	n
COC(=O)c1cc(=O)n(Cc2ccc(OC)c(OC)c2)c(=Nc2ccc(F)cc2)s1	n	n	n	n	n	n
Cc1nc2sc(C(=O)Nc3ccccc3)c(N)c2c(C)c1[N+](=O)[O-]	n	n	n	n	n	n
O=C(O)c1ccc2ncc(NC(=O)c3ccc(F)cc3)c(=O)n2c1	n	n	n	x	n	n
COc1ccc(/C=C/c2cc(C(F)(F)F)on2)cc1	n	n	n	x	n	n
COc1ccc(/C=C2\SC(=O)NC2=S)cc1OC	n	n	n	n	64	n
Cc1ccc(CC(=O)NCCCn2ccnc2)cc1	n	n	n	n	n	n
CC(C)CC(=O)NC1(C(F)(F)F)C(=O)N(CC(C)C)C2=C1C(=O)CC(C)(C)C2 (centres undefined)	n	n	n	n	n	n
COc1ccc(C2=NN(c3ccccc3)C(=O)/C2=C\c2ccc(O)c(OC)c2)cc1	n	n	n	n	52	n
CC(=O)Nc1ccc2c(c1)nc1n2CCN(C2CCCCC2)C1	n	n	n	n	n	n
CCN(CC)CCNC(=O)c1ccc(NC(=O)c2ccc(F)cc2F)cc1	n	x	n	n	n	n

Compound activity (PubChem BioAssay)
